Compounds with a hit are over-represented: about 9.2% of the library has one in this group of screens.
Rab9 promoter act = qHTS Assay for Rab9 Promoter Activators | Huh7 Rab9 promoter-luciferase reporter, luminescence, 24 h | Potency, µM (highest dose often 9.22 µM), for inactives: top-dose activation, negative = inhibition, hits mostly activators | actives 2.8% (n = 320,000) | AID 485297, 2010; further: % of control where 0% means no effect; nearly all actives have a fitted effect of over 60% in size
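Huh7 reporter line, Rab9 promoter upstream of luciferase. Compound exposure 24 h at 37 °C in reduced-serum medium with 10% FBS. Read-out: luminescence.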
SMN2 splice up = qHTS Assay for Enhancers of SMN2 Splice Variant Expression. HEK293 SMN2-luciferase splicing reporter, luminescence, 30-36 h. Potency, µM (series often up to 46.1 µM), without a hit: top-dose activity change, positive = activation, most hits filed as activators. actives 2.8% (n = 210,000). AID 1458, 2008; further: % of control where 0% means no effect; nearly all actives have a fitted effect of over 55% in size
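qHTS luciferase splicing reporter: luminescence rises when SMN2 exon 7 is included in transfected HEK293 cells. Compound exposure lasted 30-36 h at 37C, with 4.5 mM final sodium butyrate as control, followed by a ONE-Glo read.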
ELG1 genotoxic = qHTS screen for small molecules that induce genotoxicity in human embryonic kidney (HEK293T) cells expressing luciferase-tagged ELG1. HEK293T ELG1-luciferase reporter, luminescence, 16 h. Potency, µM (top dose mostly 46 µM), inactives show at the top dose activity change, positive = activation, most hits filed as activators. actives 1.3% (n = 330,000). AID 504466, 2011; further: % of control where 0% means no effect; nearly all actives have a fitted effect of over 60% in size
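16 hr compound incubation (37 °C, 5% CO2) of HEK293T cells carrying luciferase-tagged ELG1; luciferase then measured by ONE-Glo luminescence after 30 min at RT.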
ELG1 repair inh = qHTS screen for small molecules that inhibit ELG1-dependent DNA repair in human embryonic kidney (HEK293T) cells expressing luciferase-tagged ELG1; HEK293T ELG1-luciferase reporter, luminescence, 16 h; DNA damage induced by 5-fluorouridine; Potency, µM (titrated, usually from 46.1 µM), without a hit: at the highest dose activity change, negative = inhibition, usual class: inhibitors; actives 2.3% (n = 330,000); AID 504467, 2011; further: on the % scale 0 is the no-effect control and ±100 the full control effect; nearly all actives have a fitted effect of over 55% in size
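In this reporter screen, reduction of luminescence relative to DMSO vehicle indicated activity. Compounds and 5-fluorouridine were added together to 2,000 cells per well, incubated for 16 hr at 37 °C, then developed with ONE-Glo.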
NPC1 promoter act = qHTS Assay for NPC1 Promoter Activators. Huh7 NPC1 promoter luciferase reporter, 24 h. Potency, µM (doses to about 9.22 µM), for the others: top-dose activation, hits mostly activators. actives 2.4% (n = 320,000). AID 485313, 2010; further: % of control where 0% means no effect; nearly all actives have a fitted effect of over 60% in size
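Luminescence from an NPC1 promoter-driven luciferase reporter in stably transfected Huh7 cells was measured after 24 h compound treatment at 37 °C, followed by 10 min ambient incubation with luciferase detection reagent.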
FLuc counter = qHTS profiling assay for firefly luciferase inhibitor/activator using purifed enzyme and Km concentrations of substrates (counterscreen for miR-21 project); Luciferin 4-monooxygenase (Photinus pyralis), P08659; purified FLuc, Km substrates, luminescence inhibition; Potency, µM (doses to about 57.5 µM), inactives show top-dose activity change, negative = inhibition, hits mostly inhibitors; actives 6.9% (n = 360,000); AID 588342, 2011;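 further: plate controls were vehicle for no effect and reference inhibitor for full effect; nearly all actives have a fitted effect of over 55% in size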
Target sequence (P08659 whole entry, looked up): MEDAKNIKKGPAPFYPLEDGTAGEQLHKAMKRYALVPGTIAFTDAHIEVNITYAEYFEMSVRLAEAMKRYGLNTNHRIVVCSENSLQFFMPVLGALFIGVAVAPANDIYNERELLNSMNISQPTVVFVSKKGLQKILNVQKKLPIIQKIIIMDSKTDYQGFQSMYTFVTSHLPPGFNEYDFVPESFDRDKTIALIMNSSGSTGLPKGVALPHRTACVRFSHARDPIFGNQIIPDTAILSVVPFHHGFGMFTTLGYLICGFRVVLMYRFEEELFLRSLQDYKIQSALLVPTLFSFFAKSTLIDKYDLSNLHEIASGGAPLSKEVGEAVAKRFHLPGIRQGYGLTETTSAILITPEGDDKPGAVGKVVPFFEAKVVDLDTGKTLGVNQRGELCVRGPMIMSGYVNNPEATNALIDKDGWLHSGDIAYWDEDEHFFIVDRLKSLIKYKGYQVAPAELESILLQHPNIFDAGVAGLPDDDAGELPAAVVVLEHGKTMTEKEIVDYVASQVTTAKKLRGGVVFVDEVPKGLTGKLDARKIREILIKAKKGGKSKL
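Purified P. pyralis luciferase, 10 nM final, with Km-level 10 uM D-luciferin and 10 uM ATP in 50 mM Tris acetate pH 7.5, 10 mM Mg acetate, 0.01% Tween-20, 0.05% BSA; 6-point qHTS titration about 60 µM downward; luminescence read.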
* marks the source's active call; other numbers are inactive results. The call rests on the fitted dose curve; in most records, active means well fitted curve in the direction sought with a large enough effect; inconclusive means small, poorly fitted or top-dose-only effect, or another doubt; inactive means no such curve, though single readings can be large; an effect the other way counts as inactive or inconclusive. Potency means the concentration at half of the fitted maximal effect.

Results for COc1ccccc1-c1nnc(SCC(=O)Nc2ccc(N3CCOCC3)cc2)n1C ?
Rab9 promoter act: 14%; ELG1 genotoxic: 21%; ELG1 repair inh: inconclusive; NPC1 promoter act: 8%; FLuc counter: 19µM*

How did CCOc1ccc(NC(=O)c2sc3nc4c(c(-c5ccc(OC)cc5)c3c2N)C(=O)CC(C)(C)C4)cc1 do in these assays?
SMN2 splice up: 5%; FLuc counter: -1%

How did Cc1cc(C(=O)N/N=C/c2ccccc2Br)no1 do in these assays?
Rab9 promoter act: 26%; SMN2 splice up: 2%; ELG1 genotoxic: 4%; ELG1 repair inh: inconclusive; NPC1 promoter act: 20%; FLuc counter: 21µM*

Results for Cc1cc2[nH]c(=O)c(=O)[nH]c2cc1S(=O)(=O)Nc1ccccc1F ?
Rab9 promoter act: 7%; ELG1 genotoxic: -7%; ELG1 repair inh: 13%; NPC1 promoter act: -4%; FLuc counter: -4%

What do the screens show for `O=C(OCC(=O)N1CCN(C(=O)c2ccco2)CC1)c1cc(-c2ccc(F)cc2)nc2ccccc12`?
Rab9 promoter act: -13%; SMN2 splice up: -8%; ELG1 genotoxic: -19%; ELG1 repair inh: 23µM*; NPC1 promoter act: -2%; FLuc counter: 11µM*

How did Cc1nc(-c2coc3cc(O)c(C)cc3c2=O)cs1 do in these assays?
Rab9 promoter act: inconclusive; SMN2 splice up: 25µM*; ELG1 genotoxic: inconclusive; ELG1 repair inh: inconclusive; NPC1 promoter act: inconclusive; FLuc counter: 0.95µM*

What do the screens show for `Cc1c(/N=C(\[O-])Nc2ccc(Br)cc2)sn[n+]1C`?
Rab9 promoter act: 0.1µM*; ELG1 genotoxic: 0.37µM*; ELG1 repair inh: inconclusive; NPC1 promoter act: 0.28µM*; FLuc counter: 1.1µM*

How did Cc1ccc2oc(-c3ccc(NC(=O)c4ccc5c(c4)OCO5)cc3)nc2c1 do in these assays?
Rab9 promoter act: 14%; SMN2 splice up: -10%; ELG1 genotoxic: 13%; ELG1 repair inh: inconclusive; NPC1 promoter act: 2%; FLuc counter: inconclusive

How did CCOc1ccc2nc(SCC(=O)Nc3ccc(F)cc3)nc(-c3ccccc3)c2c1 do in these assays?
SMN2 splice up: 12%; FLuc counter: -2%

Results for Cc1nn(-c2ccc(N3CCCCC3)nn2)c(C)c1CCC(=O)Nc1ccc(F)c(F)c1 ?
Rab9 promoter act: 2.5µM*; ELG1 genotoxic: 1%; ELG1 repair inh: inconclusive; NPC1 promoter act: 2.5µM*; FLuc counter: 5.4µM*

What do the screens show for `COc1ccc(C(=O)Nc2nc(-c3nnn(-c4cc(OC)ccc4OC)c3C)ns2)cc1`?
FLuc counter: -12%

What do the screens show for `Cc1ccc2nc(N3CCN(C(=O)c4ccc(F)cc4)CC3)c(C#N)cc2c1`?
Rab9 promoter act: -6%; ELG1 genotoxic: -8%; ELG1 repair inh: inconclusive; NPC1 promoter act: -5%; FLuc counter: -5%

How did COc1cc(NC(=S)N2CCN(C(c3ccccc3)c3ccccc3)CC2)cc(OC)c1 do in these assays?
Rab9 promoter act: -14%; SMN2 splice up: 13µM*; ELG1 genotoxic: -19%; ELG1 repair inh: -3%; NPC1 promoter act: 2%; FLuc counter: -2%

How did CCCCSc1cc(=O)[nH]c(N)n1 do in these assays?
Rab9 promoter act: 1%; ELG1 genotoxic: -2%; ELG1 repair inh: -5%; NPC1 promoter act: -2%; FLuc counter: 0%
